Compound activity as filed in PubChem.
Tau fibril ThT: tau fibrillization inhibition (ThT binding); P10636; recombinant tau K18 P301L, heparin-induced fibrillization, ThT fluorescence; Potency, µM (series often up to 57.4 µM), for inactives: top-dose activity, negative = inhibition, actives largely listed as inhibitors; 270,000 compounds, 2.1% hits; AID 1460; also: nearly all actives have a fitted effect of over 55% in size
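Heparin-induced fibrillization of the P301L-mutant K18 repeat-domain fragment of human tau was followed by ThT binding in quantitative high-throughput format.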
JMJD2E inh: JMJD2E (human) inhibition | Potency, µM (top dose mostly 57.1 µM), for inactives: top-dose activity change, negative = inhibition, actives largely listed as inhibitors | 230,000 compounds, 1.6% hits | B2RXH2 | JMJD2E catalytic domain, FDH-coupled NADH fluorescence (FDH is formaldehyde dehydrogenase);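 also: 0% = wells with enzyme and -100% = buffer wells without enzyme; nearly all actives have a fitted effect of over 50% in size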
Target sequence (B2RXH2 1-337 limits assumed): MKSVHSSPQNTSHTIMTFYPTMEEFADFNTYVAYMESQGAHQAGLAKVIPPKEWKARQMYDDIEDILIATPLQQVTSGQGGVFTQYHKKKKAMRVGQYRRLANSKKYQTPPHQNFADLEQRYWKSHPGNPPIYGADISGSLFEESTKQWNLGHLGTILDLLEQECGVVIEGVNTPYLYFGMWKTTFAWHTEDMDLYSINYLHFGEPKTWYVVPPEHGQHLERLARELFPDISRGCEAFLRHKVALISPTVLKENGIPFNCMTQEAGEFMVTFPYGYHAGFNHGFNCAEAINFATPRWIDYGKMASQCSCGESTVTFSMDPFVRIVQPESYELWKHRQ
Tau fluor counter: counter-screen for tau fibril formation inhibitors; tau K18 P301L (four-repeat tau fragment) Alexa594 fluorescence, heparin fibrillization; Potency, µM (doses to about 57.7 µM), for the others: at the highest dose activity change, negative = decrease; 280,000 compounds, 0.93% hits; AID 1463; also: nearly all actives have a fitted effect of over 55% in size
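Human K18 P301L tau (15 uM unlabeled plus 0.24 uM Alexa 594-labeled, final) in 100 mM sodium acetate pH 7 was mixed with compound and 20 uM heparin and incubated 6 hr at 37 C.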
Tau fibril FP: tau fibrillization inhibition (FP); P10636; K18 P301L tau heparin fibrillization, Alexa594 FP, 6 h; Potency, µM (highest dose often 57.7 µM), for inactives: at the highest dose activity, negative = inhibition, actives largely listed as inhibitors; 280,000 compounds, 0.39% hits; AID 1468; also: nearly all actives have a fitted effect of over 55% in size
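Human K18 P301L fragment (15 uM unlabeled plus 0.24 uM Alexa 594-labeled) in 100 mM sodium acetate pH 7 with compound, aggregation induced by 20 uM heparin for 6 hr at 37 C. ThT (30 uM) added for 1 hr, then Alexa 594 FP read.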
ALDH1A1 block: inhibitors of human aldehyde dehydrogenase 1A1. Potency, µM (highest dose often 75.3 µM), for the others: at the highest dose activity, negative = inhibition, usual class: inhibitors. AID 1030. Purified ALDH1A1, NADH fluorescence, propionaldehyde substrate. 220,000 compounds, 7.3% hits. P00352; active = well fitted inhibition curve with a large enough effect, not every such curve was filed as active; inconclusive = small, poorly fitted or top-dose-only effect, or another doubt; inactive = no such curve, though single readings can be large or run the other way;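 also: plate controls were no enzyme wells and a reference inhibitor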
HPGD inh: inhibitors of human 15-hydroxyprostaglandin dehydrogenase (HPGD); purified HPGD, NADH fluorescence kinetic, PGE2 substrate; Potency, µM, for the others: top-dose activity change, negative = inhibition, hits mostly inhibitors; 150,000 compounds, 4.3% hits; AID 894; active = well fitted inhibition curve with a large enough effect, not every such curve was filed as active; inconclusive = small, poorly fitted or top-dose-only effect, or another doubt; inactive = no such curve, though single readings can be large or run the other way
Target sequence (P15428 whole entry, looked up): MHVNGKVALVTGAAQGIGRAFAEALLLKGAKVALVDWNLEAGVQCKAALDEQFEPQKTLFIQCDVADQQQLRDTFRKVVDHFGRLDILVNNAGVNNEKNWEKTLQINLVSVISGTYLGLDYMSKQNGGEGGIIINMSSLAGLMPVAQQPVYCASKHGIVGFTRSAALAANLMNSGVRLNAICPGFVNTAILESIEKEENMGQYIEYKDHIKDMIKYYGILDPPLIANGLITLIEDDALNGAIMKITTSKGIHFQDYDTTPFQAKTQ
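NADH formation kinetics: reaction with 30 uM PGE2 and 1 mM NAD+ (final), 20 nM enzyme, Tris-HCl pH 8 with Tween 20, after 15 min compound preincubation at room temperature. Fluorescence change, last versus first of five reads.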
Active calls of the source: *; u = inconclusive; x = no result given; [ ] = dose if it differs, or a comment. A selection: hits, their analogues and other compounds. The true share with any hit is near 9.9%. Unless noted, calls follow the shape of the dose curve; as a rule, active = well fitted curve in the direction sought with a large enough effect; inconclusive = small, poorly fitted or top-dose-only effect, or another doubt; inactive = no such curve, though single readings can be large; an effect the other way counts as inactive or inconclusive. Unless noted, % is scaled to controls: 0 for no effect and ±100 for the full control effect; potency is read from the fitted curve at half-maximal effect.

SMILES	Tau fibril ThT	JMJD2E inh	Tau fluor counter	Tau fibril FP	ALDH1A1 block	HPGD inh
CCOc1ccc(Cl)cc1/C=N/NC(N)=O	4%	4%	5%	4%	-3%	x
CCn1nnnc1SCC(=O)N1c2ccccc2Sc2ccccc21	-10%	0%	-15%	-4%	13µM*	-6%
Cc1nnc(NC(=O)c2cccc(S(=O)(=O)N3CCOCC3)c2)s1	-11%	-5%	-8%	4%	-6%	-10%
Cc1ccc(S(=O)(=O)NCCSCc2ccco2)cc1	-10%	-7%	-21%	-8%	20µM*	x
Cc1nc2ccc(-c3nc4ccc(N)cc4[nH]3)cc2[nH]1	16µM*	u	u	5%	u	x
O=C(Nc1cccnc1)c1ccc(Oc2ccccc2)cc1	-7%	0%	-13%	-4%	4%	-2%
Cc1cc(C)n(C(=O)CNC(=O)COc2ccccc2)n1	-5%	1%	0%	5%	11%	32µM*
Cc1ccc(C(C#N)c2ccc(Cl)nn2)cc1 (stereo not given)	-1%	4%	7%	0%	8.9µM*	x
O=C(Nc1nc2ccc(F)cc2s1)c1cccs1	7%	u	-19%	-3%	-7%	x
Nc1nc(Nc2ccccc2)nc2c1ncn2[C@@H]1O[C@@H](CO)[C@H](O)[C@H]1O	-4%	-13%	-9%	0%	-10%	-6%
O=C(COC(=O)COc1ccccc1)NC1CCCc2ccccc21 (stereo not given)	-2%	5%	-1%	8%	-13%	-4%
CC/S(C)=N/S(=O)(=O)c1ccc(C)cc1 (stereo not given)	1%	-2%	7%	6%	5%	-7%
CCCc1[nH]n(-c2ccc([N+](=O)[O-])cc2)c(=O)c1C=NCCc1ccc(OC)c(OC)c1	u	0%	-10%	-5%	1.8µM*	x
Cc1cc(C)c2c(=O)nc(SCc3ccccc3C)n(C3CC3)c2n1	u	x	-7%	u	x	x
Cc1cc(C)c2c(c1)/C(=N/NC(=O)c1cc(C)oc1C)CCC2	-1%	0%	-5%	-13%	-5%	-8%
OCCN1CCN(C(=S)c2ccc(Cl)cc2)CC1	-5%	-1%	-3%	-10%	16µM*	16µM*
O=C(CNCC1CCCCC1)Nc1ccc(N2CCCCC2)cc1	-3%	28µM*	-7%	9%	u	x
COc1ccc(C2=NCC(CSc3nccc(=O)[nH]3)S2)cc1 (stereo not given)	u	15%	-3%	4%	u	14µM*
O=C(COC(=O)/C=C/C(=O)OCC(=O)NC12CC3CC(CC(C3)C1)C2)NC12CC3CC(CC(C3)C1)C2	-4%	2%	-5%	1%	4µM*	-18%
COc1ccc(C)cc1NC(=O)c1c2c(nc3ccccc13)C(=O)N(C1CCCCC1)C2	-15%	x	7%	12%	x	x
O=C1CC(c2cccs2)CC2=C1C(c1ccccc1)n1ncnc1N2 (stereo not given)	-3%	-12%	-3%	-4%	u	-20%
CSc1ccc(C(=O)C2CCCN(S(=O)(=O)c3c(C)noc3C)C2)cc1 (stereo not given)	-10%	-4%	-18%	-3%	-7%	x
COc1ccc(C(=O)/C=C/c2cc(OC)c(O)c(OC)c2)c(F)c1	4%	1%	-4%	0%	u	14µM*
Cc1cccc(NC(=O)CSc2nnc(-c3ccncc3)n2C)c1	-6%	-2%	5%	5%	-3%	-7%
Cc1cn(C)c(CC(=O)NCc2cccc(Cl)c2)c1C(=O)O	7%	x	3%	2%	x	x
SMILES	Tau fibril ThT	JMJD2E inh	Tau fluor counter	Tau fibril FP	ALDH1A1 block	HPGD inh
O=C(CSc1nnc(-c2cccs2)n1CC1CCCO1)c1cc2ccccc2o1 (stereo not given)	-24%	-3%	-9%	3%	28µM*	u
O=C(CNCCN1CCOCC1)Nc1ccccc1Sc1ccccc1	-1%	u	1%	3%	32µM*	-4%
CCC(=O)N(Cc1ccco1)c1nc(C(=O)Nc2ccc(Cl)cc2)c(C)s1	-6%	u	-23%	-2%	22µM*	u
COc1ccc(OCc2nnc(NC(=O)Nc3ccc(F)cc3)s2)cc1	6%	11%	-10%	10µM*	-2%	x
CCOC(=O)c1c(-c2cccs2)csc1NC(=O)C(C)(C)C	-10%	u	-6%	-3%	0%	u
Cc1cccc(NC(=O)CN2NS(=O)(=O)c3ccccc3C2=O)c1	-7%	-2%	-7%	-1%	10µM*	-13%
COc1ccc(NC(=O)CSc2nnc3n2CCCCC3)cc1	-6%	10%	-3%	-7%	2%	x
CCCOc1ccc(N2C(=O)CC(N3CCOCC3)C2=O)cc1 (stereo not given)	-14%	6%	-12%	-7%	25µM*	-7%
CC(=O)O[C@H]1CC(C)(C)C(=C=C/C(C)=C/C=C/C(C)=C/C=C/C=C(C)/C=C/C=C(\C)C(=O)C[C@@]23O[C@]2(C)C[C@@H](O)CC3(C)C)[C@](C)(O)C1	25µM*	u	-10%	u	x	x
CCc1c(C)sc(NC(=O)CC#N)c1C#N	u	u	-15%	-7%	3.5µM*	u
S=c1[nH]nc(-c2ccccn2)n1/N=C/c1ccco1	-6%	-8%	-5%	5%	x	x
O=[N+]([O-])c1ccc(N2CCCCC2)cc1N1CCOCC1	u	6%	-6%	-11%	1%	-15%
NNc1nc2ccc(Cl)cc2s1	22µM*	u	14µM*[quencher]	u	35µM*	-17%
CCCc1noc2c1/C(=N\O)CC(c1ccccc1)C2 (stereo not given)	-8%	4%	-5%	-15%	u	-3%
Cc1cc(C)n2c(=S)[nH]nc2n1	u	7.1µM*	-16%	u	1.4µM*	2.8µM*
Cc1cc(C(C)(C)C)cc(S(=O)(=O)Nc2cccc(C(=O)O)c2)c1C	-4%	8%	-7%	1%	u	-13%
